Assay results reported in PubChem BioAssay (NCATS).
Inconclusive results are not listed. Active and inactive are the calls of the source. Unless noted, calls come from the whole dose curve; as a rule, active = well fitted curve in the direction sought with a large enough effect; inconclusive = small, poorly fitted or top-dose-only effect, or another doubt; inactive = no such curve, though single readings can be large; an effect the other way counts as inactive or inconclusive.

Tests used:
[1] = Primary qHTS for inhibitors of nuclear receptor binding SET domain protein 2 (NSD2) in an RCH-ACV wild type WT cells (2C) (AID 1645877); note: potency is the fitted concentration of half-maximal effect; nearly all actives have a fitted effect of over 70% in size
[2] = target: Phospholipid hydroperoxide glutathione peroxidase GPX4 (Homo sapiens) (UniProt P36969); test: Primary qHTS Assay for Inhibitors of Recombinant Selenoprotein Glutathione Peroxidase 4 (GPX4) (AID 1845192); note: series mostly up to about 50 µM; nearly all actives have a fitted effect of over 65% in size
In short: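 Steps: GPX4 plus compound, 30 min RT; add GR/GSH/NADPH master mix; start with cumene hydroperoxide; read 340/450 nm fluorescence at 0 and 15 min. Finals were 200 nM GPX4, 1 mM GSH, 0.5 mM CHP, 0.5 mM NADPH, 100 nM GR.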

[3] = qHTS drug screen for cell cycle checkpoint inhibitors in PARPi-resistant BRCA-mutant ovarian cancer cell lines. (AID 1963452; calls by dose curve); settings: PEO1/OlaR viability, CellTiter-Glo luminescence, 96 h, stronger effect = lower value
In short: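 PEO1, PEO4 and PEO1/OlaR ovarian cancer cells, 600 per well, exposed 96 h at 37C to a dilution series. Viability read by CellTiter-Glo luminescence, normalized to DMSO and empty wells; activity summarized as Z-AUC.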

Sequence of Phospholipid hydroperoxide glutathione peroxidase GPX4 (Homo sapiens) (P36969 whole entry, looked up): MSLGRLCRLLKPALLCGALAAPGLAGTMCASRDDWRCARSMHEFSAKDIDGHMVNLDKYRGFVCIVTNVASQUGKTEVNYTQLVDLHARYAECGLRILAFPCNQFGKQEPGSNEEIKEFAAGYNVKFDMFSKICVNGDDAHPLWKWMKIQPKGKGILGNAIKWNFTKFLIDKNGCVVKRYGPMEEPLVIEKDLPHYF

Q: Which results are given for `Cc1c(CN2CCC(Nc3ncnc4sc(CC(F)(F)F)cc34)CC2)ccc2c1cc(C#N)n2Cc1cn[nH]c1`?
A: Potency [1]: 3.32 µM (active); Potency [2]: inactive; Z-AUC [3]: -0.417 (inactive); Z-AUC ([3]; measured here: PEO1 parental Z-AUC): -0.643; Z-AUC ([3]; measured here: PEO4 Z-AUC): -0.075
